Test results published in PubChem BioAssay (NCATS).
Results filed as inconclusive are left out. Unmarked numbers belong to inactive results. Active and inactive are the calls of the source. Calls follow the shape of the dose curve; as a rule, active = well fitted cell-killing curve with a large enough effect; inconclusive = small, poorly fitted or top-dose-only effect; inactive = flat fitted curve, though single readings scatter.

experiment: Cellular viability qHTS for adrenocortical cancer (ACC) cell line NCI-H295R (AID 1963990); conditions: CellTiter-Glo ATP luminescence, 48 h; series mostly up to 46.1 µM; activity change, negative = viability loss: at the top concentration; also: nearly all actives have a fitted effect of over 60% in size;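 as to activity change, negative = viability loss: 0% = DMSO only wells and -100% = full killing with cytotoxic reference compound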
Method in brief: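 CellTiter-Glo ATP luminescence, read 48 h after compound addition, measured viability of NCI-H295R adrenocortical cells grown serum-free with ITS. Final concentrations spanned up to 46 uM. Data normalized to DMSO and doxorubicin, fitted for IC50 and maximal response.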
Potency is read from the fitted curve at half-maximal effect.

SMILES	activity change, negative = viability loss	Potency
COc1cc(C[C@@H](C)N)c(OC)cc1Br	-29.4% [at 92.7 µM]	–
C[C@](O)(COc1ccc(C#N)cc1)C(=O)Nc1ccc(C#N)c(C(F)(F)F)c1	–	17.8 µM (active)
CS(=O)(=O)c1ccc(C(=O)C2C(=O)CCCC2=O)c([N+](=O)[O-])c1	8.11% [at 92.7 µM]	–
C=CCC1(C(C)CC)C(=O)NC(=O)NC1=O (stereo not drawn)	-5.51%	–
CN1C2CCC(C)(C)C1CC(OC(=O)C(O)(c1cccs1)c1cccs1)C2 (stereo not drawn)	-5.04%	–
C=CCC1([C@H](C)CCC)C(=O)NC(=O)NC1=O	-20.9% [at 92.7 µM]	–
C[C@]12CC[C@H]3[C@@H](CCC4=CC(=O)CC[C@@H]43)[C@@H]1CC[C@@H]2O	-18.2%	–
CCCCCCCCCC(CC)c1ccc(S(=O)(=O)O)cc1 (stereo not drawn)	–	25.1 µM (active)
N[C@@H](Cc1ccc(N(CCCl)CCCl)cc1)C(=O)O	–	28.2 µM (active)
CC(=O)[C@H]1CC[C@H]2[C@@H]3CC[C@H]4C[C@](C)(O)CC[C@]4(C)[C@H]3CC[C@]12C	-3.49%	–
NCCc1ccc(O)cc1	-4.16%	–
CC1(C)CC[C@]2(NC(=O)C(C)(F)F)CC[C@]3(C)[C@H](C(=O)C=C4[C@@]5(C)C=C(C#N)C(=O)C(C)(C)[C@@H]5CC[C@]43C)[C@@H]2C1	–	3.98 µM (active)
OCCCBr	-27.7% [at 92.7 µM]	–
C=C(C)[C@H]1Cc2c(ccc3c2O[C@@H]2COc4cc(OC)c(OC)cc4[C@@H]2C3=O)O1	–	0.103 µM (active)
C[N+]1(CCC(C(N)=O)(c2ccccc2)c2ccccc2)CCCCC1	2.24%	–
CC(=O)OCC1=C(C(=O)O)N2C(=O)[C@@H](N)[C@H]2SC1	-21.9% [at 20 µM]	–
O=C(O)COc1nc(Cl)c(Cl)cc1Cl	-27.3% [at 92.7 µM]	–

SMILES	activity change, negative = viability loss	Potency
CCN(CC)C(=O)N[C@@H]1C=C2c3cccc4[nH]cc(c34)C[C@@H]2N(C)C1	-12.8%	–
O=C(Oc1ccc([N+](=O)[O-])cc1)N1CCC(C(O)(c2ccc3c(c2)OCO3)c2ccc3c(c2)OCO3)CC1	9.55%	–
Cc1ccc(S(=O)(=O)N[C@@H](CCCCN)C(=O)CCl)cc1	-23.2%	–
CCN1CCN(C(=O)Cc2ccc(Nc3ncc(F)c(Nc4ccc(C(=O)Nc5ccccc5Cl)cc4)n3)cc2)CC1	–	3.55 µM (active)
CCOP(=S)(OCC)O/N=C(\C#N)c1ccccc1	-9.72%	–
Cc1cccc(C)c1NC(=O)CN1CCCC1=O	–	inactive
C[C@]12CCC(=O)C=C1CC[C@@H]1[C@@H]2CC[C@]2(C)C(=O)CC[C@@H]12	-14%	–
CO[C@]12CC[C@@]3(C[C@@H]1[C@](C)(O)C(C)(C)C)[C@@H]1Cc4ccc(O)c5c4[C@@]3(CCN1CC1CC1)[C@H]2O5	–	3.98 µM (active)
CC(=O)Nc1ccc(OC[C@](C)(O)C(=O)Nc2ccc([N+](=O)[O-])c(C(F)(F)F)c2)cc1	0.418%	–
CCNC(=O)CC1N=C(c2ccc(Cl)cc2)c2cc(OC)ccc2-n2c(C)nnc21 (stereo not drawn)	-24.4%	–
COc1nn(CSP(=S)(OC)OC)c(=O)s1	–	25.1 µM (active)
CCCC(C)C1(CC)C(=O)N=C(S)NC1=O (stereo not drawn)	-9.71%	–
COc1cccc2c1C(=O)c1c(O)c3c(c(O)c1C2=O)C[C@@](O)(C(=O)CO)CC3OC1CC(N2CCOC(OC)C2)C(O)C(C)O1 (stereo partly drawn)	–	0.0501 µM (active)
CCO[C@H]1O[C@@H]2OC3(C)CC[C@H]4[C@H](C)CC[C@@H]([C@H]1C)[C@@]24OO3	-9.69%	–
CCOP(=S)(OCC)Oc1ccc2c(C)c(Cl)c(=O)oc2c1	-21.9%	–
NC(=O)CS(=O)C(c1ccccc1)c1ccccc1 (stereo not drawn)	-0.766%	–
